PAFAH1B2 FP inh: blocks human PAF acetylhydrolase 1b catalytic subunit 2; P68402; recombinant PAFAH1B2, FP-rhodamine activity probe, fluorescence polarization; inhibition, % at 3.39 µM; actives 1.2% (n = 340,000);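 active means inhibition above the mean of all tested compounds plus 3 SD, cut at about 24% in these data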;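 further: 0% = enzyme with DMSO and 100% = wells lacking PAFAH1B2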
M18AAP inhibitor: PfM18AAP enzyme inhibition. recombinant PfM18AAP, H-Glu-NHMec fluorogenic cleavage. actives 1.2% (n = 290,000). AID 1822. inhibition, % at 7.35 µM;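 active means inhibition above the campaign mean inhibition over all tested compounds plus 3 SD, cut at about 28% in these data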;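 further: 0% = plate median of test compound wells and 100% = 2 mM ZnCl2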
DSG3 Ab inh: inhibitors of pemphigus antibody binding to human desmoglein-3; P32926; DSG3-coupled beads, scFv-anti-DSG3-GFP binding, flow cytometry; active compounds read low; binding (percent of control), % at 10 µM; actives 0.48% (n = 310,000); AID 588358;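 active means binding more than 3 SD below its plate's average and above zero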;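 further: hits lower antibody fragment binding to DSG3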
Target sequence (P32926 whole entry, looked up, the tested form may be a part): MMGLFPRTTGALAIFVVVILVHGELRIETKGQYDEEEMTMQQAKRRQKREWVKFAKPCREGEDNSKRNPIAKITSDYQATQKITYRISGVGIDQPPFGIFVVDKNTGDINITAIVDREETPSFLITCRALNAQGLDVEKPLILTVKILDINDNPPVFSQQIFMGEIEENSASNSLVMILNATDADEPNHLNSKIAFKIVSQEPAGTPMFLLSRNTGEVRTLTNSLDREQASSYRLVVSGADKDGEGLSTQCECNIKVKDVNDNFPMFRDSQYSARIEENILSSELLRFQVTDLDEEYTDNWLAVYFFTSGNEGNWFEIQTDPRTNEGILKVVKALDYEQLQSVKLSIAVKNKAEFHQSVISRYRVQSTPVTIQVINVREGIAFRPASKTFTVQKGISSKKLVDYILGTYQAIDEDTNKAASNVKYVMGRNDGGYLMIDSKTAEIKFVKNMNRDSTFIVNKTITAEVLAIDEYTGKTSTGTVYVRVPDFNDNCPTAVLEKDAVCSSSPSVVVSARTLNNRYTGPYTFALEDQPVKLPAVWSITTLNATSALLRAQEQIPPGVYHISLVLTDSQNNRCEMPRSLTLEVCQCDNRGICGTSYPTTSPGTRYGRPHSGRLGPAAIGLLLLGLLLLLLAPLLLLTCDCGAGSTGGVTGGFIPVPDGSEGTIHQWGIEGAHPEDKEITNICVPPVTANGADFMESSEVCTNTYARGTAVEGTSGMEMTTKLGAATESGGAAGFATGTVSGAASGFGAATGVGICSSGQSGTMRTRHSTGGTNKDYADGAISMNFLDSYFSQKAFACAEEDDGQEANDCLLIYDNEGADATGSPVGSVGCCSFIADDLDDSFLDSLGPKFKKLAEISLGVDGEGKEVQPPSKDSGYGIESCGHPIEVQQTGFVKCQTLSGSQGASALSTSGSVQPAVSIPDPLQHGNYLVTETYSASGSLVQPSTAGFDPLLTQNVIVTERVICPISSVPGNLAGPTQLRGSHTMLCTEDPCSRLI
PAFAH1B3 inh: PAFAH1B3 (human) inhibition; inhibition, % at 3.39 µM; actives 0.28% (n = 340,000); recombinant PAFAH1B3, FP-rhodamine probe, fluorescence polarization; AID 492972;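 active means inhibition above the screen-wide average of all tested compounds plus 3 SD, cut at about 25% in these data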;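 further: 0% = enzyme with DMSO only and 100% = wells lacking PAFAH1B3 protein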
PAFAH2 FP inh: inhibitors of human PAFAH2; actives 0.99% (n = 340,000); recombinant PAFAH2, FP-rhodamine activity probe, fluorescence polarization; AID 492956; inhibition, % at 3.39 µM; Q99487;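 active means inhibition above the mean over all tested compounds plus 3 SD, cut at about 30% in these data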;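 further: inhibitors block probe labeling of enzyme so polarization drops; 0% = enzyme with DMSO and 100% = wells lacking PAFAH2 protein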
pPAFAH FP inh: inhibitors of human plasma PAF acetylhydrolase (pPAFAH). Q13093. recombinant pPAFAH, FP-rhodamine probe fluorescence polarization. inhibition, % at 3.39 µM. actives 1.5% (n = 330,000). AID 463082;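 active means inhibition above the mean inhibition across the screen plus 3 SD, cut at about 25% in these data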;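 further: inhibitors block binding of the rhodamine activity-based probe so polarization drops; 0% = enzyme with DMSO and 100% = wells lacking pPAFAH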
pPAFAH FP conf: confirmation of human plasma PAF acetylhydrolase (pPAFAH) inhibitors. shares compounds with pPAFAH FP inh. recombinant pPAFAH, FP-Rh probe fluorescence polarization. inhibition, % at 3.39 µM. actives 72% (n = 2,300);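 active means mean inhibition of the triplicate above the hit cutoff set for the earlier primary screen, cut at about 25% in these data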;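 further: 0% = enzyme with DMSO and 100% = wells lacking pPAFAH enzyme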
The depositor's hits bear a star; . = not tested or not shown. Hits are enriched below; roughly 3.8% of the tested compounds scored in any of these assays.

SMILES | PAFAH1B2 FP inh | M18AAP inhibitor | DSG3 Ab inh | PAFAH1B3 inh | PAFAH2 FP inh | pPAFAH FP inh | pPAFAH FP conf
Cc1cc(-c2ccccc2)n(-c2ccc(C(=O)N3CCN(c4ncccn4)CC3)cc2)n1 | -2.3 | -8.0 | 101.2 | 7.7 | -3.2 | 36.0* | 22.3
CC1=C(C(=O)Nc2ccc(CC(=O)NCc3ccc(OC(C)C)cc3)cc2)SCCO1 | 4.9 | -3.9 | 93.6 | 5.9 | 12.7 | 37.5* | 18.6
CN(c1ccccc1)S(=O)(=O)c1nnc(NC(=O)COc2ccccc2)s1 | 14.7 | 2.9 | 99.3 | 12.4 | -2.7 | 10.9 | .
CCc1noc(C)c1C(=O)N(C)CC(=O)Nc1ccc(Cl)c(Cl)c1 | 1.6 | . | 97.8 | 7.4 | -3.7 | -0.9 | .
O=C(CSc1nc(-c2ccccc2)cs1)NCCCN1CCCC1=O | 8.0 | . | . | 6.2 | 9.1 | 6.9 | .
CCOC(=O)N1CCC(NC(=O)CC2C(=O)NCCN2Cc2ccccc2F)CC1 (configuration not stated) | 2.5 | -3.4 | 98.5 | 9.2 | 3.8 | 49.5* | 6.5
O=C(NCCc1ccccc1)c1ccc2nc(-c3ccco3)c(-c3ccco3)nc2c1 | 5.2 | -2.0 | . | 21.4 | 8.3 | 60.4* | 36.7*
C[C@H](CO)N1C[C@H](C)[C@@H](CN(C)C(=O)Nc2ccc(C(F)(F)F)cc2)Oc2ccc(NS(=O)(=O)c3ccc(F)cc3)cc2C1=O | 10.8 | . | . | 9.4 | 8.9 | 60.7* | 59.0*
O=C(O)c1cc(O)c2c(c1)[C@H]([C@H]1c3cc(C(=O)O)cc(O)c3C(=O)c3c(O[C@@H]4O[C@H](CO)[C@@H](O)[C@H](O)[C@H]4O)cccc31)c1cccc(OC3O[C@H](CO)[C@@H](O)[C@H](O)[C@H]3O)c1C2=O (some centres not stated) | 77.2* | . | -9.0* | 79.5* | 90.3* | 93.8* | 99.0*
Cn1c(SCC(=O)CC(=O)Nc2ccccc2)nnc1-c1ccc(O)cc1 | -1.0 | -0.6 | 105.2 | 3.2 | 8.0 | 8.4 | .
Cc1cc(C)c(C(=O)OCC(=O)NCc2cccs2)c(C)c1 | 9.5 | 4.7 | 102.7 | 9.6 | -2.8 | 1.0 | .
CCOCCCNC(=O)c1ccc(N2CC3CC(C2)c2cccc(=O)n2C3)c(NC(=O)Nc2cccc(OC)c2)c1 (configuration not stated) | -1.0 | 0.4 | 102.4 | 3.7 | 15.7 | 66.3* | 65.9*
O=C(/C=C/c1cccs1)c1cc(Br)ccc1OC(=O)N1CCOCC1 | 3.5 | 9.4 | 97.3 | 0.1 | 84.0* | 63.5* | 60.6*
COc1ccc(OC)c(S(=O)(=O)Nc2ccc3c(c2)OCCO3)c1 | . | . | 102.8 | . | . | . | .
COc1ccc(N(C(=O)c2snc(C(N)=O)c2N)C(C(=O)NC2CCCC2)c2cc(OC)ccc2OC)cc1 (configuration not stated) | -4.9 | 1.9 | . | -0.7 | 0.9 | 5.7 | .
O=C(O)CC(CCc1ccccc1)OC1OC(CO)C(O)C(O)C1O (configuration not stated) | 18.3 | . | 91.9 | 24.7 | 38.7* | 73.9* | 34.2*
COc1cc(OC)c2c(O)c3c(c(-c4c5c(c(O)c6c(OC)cc(OC)cc46)CO[C@@H](C)[C@H]5O)c2c1)[C@H](O)[C@H](C)OC3 | 21.6 | 2.1 | 74.4* | 7.9 | 23.6 | 78.0* | 67.6*
O=C(CNC(=O)c1nc[nH]c1C(=O)NCc1ccccc1)OCc1ccccc1 | 8.4 | 6.1 | 105.5 | 14.3 | 4.0 | 34.9* | 23.8
COc1ccc(Br)cc1/C=c1\sc2nc(-c3ccco3)nn2c1=O | -6.2 | . | 90.2 | -5.1 | 0.0 | 44.2* | 20.0
O=C(CCCSc1ccc(Cl)cc1)Nc1cc(S(=O)(=O)N2CCOCC2)ccc1O | 62.9* | . | 97.8 | 1.7 | 78.7* | 90.9* | 88.5*
Cc1cccc(NC(=O)c2nc[nH]c2C(=O)NCCCCNC(=O)c2[nH]cnc2C(=O)Nc2cccc(C)c2)c1 | -4.4 | . | 98.8 | 2.1 | -3.7 | -2.1 | .
O=C1c2ccccc2NC(c2ccc(O)cc2)N1c1ccccc1 (configuration not stated) | 3.8 | -0.2 | 99.4 | -2.2 | 9.1 | 3.5 | .

Source: PubChem (several laboratories)
